Source: ChEMBL document CHEMBL3988442, “University of Dundee, Small-Polar-MMV Screening Library” (2021)

What follows are compounds tested against T1, Arginase-2, mitochondrial (Homo sapiens) (UniProt P78540) (assay: in vitro enzyme assay to detect the production of urea directly proportional to the activity of Arginase II). Conditions: 33.3 µM.
T1 sequence (whole entry): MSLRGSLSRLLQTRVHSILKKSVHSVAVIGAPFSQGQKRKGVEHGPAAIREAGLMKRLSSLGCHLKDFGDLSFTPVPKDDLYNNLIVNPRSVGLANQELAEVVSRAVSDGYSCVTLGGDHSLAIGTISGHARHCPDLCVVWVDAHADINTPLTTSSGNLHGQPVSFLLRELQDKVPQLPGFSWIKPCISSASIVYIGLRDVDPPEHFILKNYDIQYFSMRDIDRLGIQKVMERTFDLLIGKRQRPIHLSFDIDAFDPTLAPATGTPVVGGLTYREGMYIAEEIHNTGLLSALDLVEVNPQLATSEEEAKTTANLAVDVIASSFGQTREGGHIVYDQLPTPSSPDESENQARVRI
Format: functional
Set-up: scale not given: in the data most compounds retested in dose-response had high values

`CC(C)COC(C)C(=O)NCc1ccc(OC(C)C)nc1` (stereo not given) was tested. Which Percent Effect did it give?
The Percent Effect was 1.9%.

`CCc1n[nH]c(C2CN(CCc3cccs3)CCO2)n1` (stereo not given) was tested. Which Percent Effect did it give?
The Percent Effect was -1.94%.

How did the Percent Effect turn out when `CC(=O)N1CCCC(c2ccc(Nc3nc(C)cc(C)n3)cn2)C1` (stereo not given) was run?
The Percent Effect was 3.5%.

Which Percent Effect does the source give for `CN(CC1(O)CCCN(CCC2CCCCC2)C1=O)C1CCOCC1` (stereo not given) here?
The Percent Effect was 6.77%.

For `Cc1noc(C2CCC3(CCN(C(=O)c4c(C)noc4C)CC3)O2)n1` (stereo not given), which Percent Effect is on record?
Its Percent Effect is -6.2%.

For `COc1ncccc1NC(=O)N1CCC(CNC(C)=O)CC1`, which Percent Effect is on record?
Its Percent Effect is 3.12%.

`CN1CCN(CCCNC(=O)c2cc(Cl)c3c(c2)OCO3)CC1` was tested. Which Percent Effect did it give?
Its Percent Effect is 10.6%.

For `O=C(NS(=O)(=O)c1ccc2c(c1)OCCO2)c1ccc(Br)cc1F`, which Percent Effect is on record?
The Percent Effect was 1.07%.

For `CCN1CCC(CNC(=O)C2(c3cccc(C)c3)CC2)C1` (stereo not given), which Percent Effect is on record?
The Percent Effect was 5.81%.

For `CC(C)N(C)Cc1cnc2n1CCN(CCc1ccccc1)C2`, which Percent Effect is on record?
Its Percent Effect is -2.92%.

Which Percent Effect does the source give for `CNc1nc2c(c(C(=O)N3CCCC3)n1)CN(Cc1nccn1C)CC2` here?
Its Percent Effect is -2.79%.

For `Cc1ccc(-n2nnc(CC(=O)N3CCSCC3)c2C)cc1`, which Percent Effect is on record?
The Percent Effect was -5.52%.

For `Cc1nc(CN2CCCC(N(C)Cc3nnsc3Cl)C2)no1` (stereo not given), which Percent Effect is on record?
Its Percent Effect is -5.26%.

Which Percent Effect does the source give for `Cc1nc(-c2ccccc2)sc1C(=O)NCCNc1ncccn1` here?
The Percent Effect was 4.32%.

With `Cc1cc(=O)n(CC(=O)NCCC(C)C)c(-c2cccc(Cl)c2)n1` as the compound, how does the Percent Effect read?
Its Percent Effect is -9.65%.

For `CCn1ccnc1CN(C)C1CCCN(CCc2ccccc2)C1` (stereo not given), which Percent Effect is on record?
The Percent Effect was 4.14%.

Which Percent Effect does the source give for `CCN1CCN(c2ncc(-c3cc(C)no3)c(-c3ccoc3C)n2)CC1` here?
The Percent Effect was -3.48%.

For `COc1ccccc1CC(=O)N1CCC(NCc2c[nH]nc2C)CC1`, which Percent Effect is on record?
The Percent Effect was 0.924%.

Which Percent Effect does the source give for `CN(Cc1cccc(F)c1)C1CCN(CCc2ccccn2)CC1` here?
The Percent Effect was -1.29%.

How did the Percent Effect turn out when `CC(C)c1nc2n(n1)CC(NCc1nc(-c3cccnc3)no1)CC2` (stereo not given) was run?
Its Percent Effect is -2.74%.

For `CCc1noc(C(C)N2CCN(Cc3nc(C)c(C)o3)CC2)n1` (stereo not given), which Percent Effect is on record?
Its Percent Effect is -0.766%.

`CCn1cnnc1C1CCN(C(=O)c2cnc3ccccc3n2)CC1` was tested. Which Percent Effect did it give?
The Percent Effect was -11.8%.

How did the Percent Effect turn out when `CN(CC(=O)NCc1ccccn1)CC1CCCN1c1cccnn1` (stereo not given) was run?
Its Percent Effect is -3.75%.

How did the Percent Effect turn out when `CC(C)(NCC(=O)NCCC#N)c1ccc2c(c1)OCCO2` was run?
Its Percent Effect is -8.42%.

With `Cc1ccc(NC2CCN(C(=O)c3cccc(F)c3F)CC2)nn1` as the compound, how does the Percent Effect read?
The Percent Effect was -0.645%.

How did the Percent Effect turn out when `Clc1ccccc1C1(c2ccnc(-c3ncccn3)n2)CCNCC1` was run?
The Percent Effect was -2.76%.

For `O=C1CC(c2ccncc2)c2c(c(C(=O)O)cn2-c2ccc(F)cc2)N1` (stereo not given), which Percent Effect is on record?
Its Percent Effect is -3.35%.

How did the Percent Effect turn out when `O=C(NCCC(=O)N1CCCc2ccccc21)c1c(O)cc(F)cc1F` was run?
The Percent Effect was -1.47%.

For `CNC(=O)N1C[C@H]2CC[C@@]3(N=C(c4ccccc4)NC3=O)[C@H]2C1`, which Percent Effect is on record?
Its Percent Effect is -67.6%.

`Cc1cc(CN(C)C2CCCN(Cc3noc(C4CC4)n3)C2)no1` (stereo not given) was tested. Which Percent Effect did it give?
The Percent Effect was -1.8%.

For `C=C1c2ccccc2C(=O)N1CCC(=O)N1CCNC(=O)C1`, which Percent Effect is on record?
Its Percent Effect is 6.51%.

For `CCOC(=O)CCNC(=O)N1CCN(c2nc3ccccc3n2C)CC1`, which Percent Effect is on record?
Its Percent Effect is -266%.

Which Percent Effect does the source give for `CNc1cc(N2CCCC2CNCc2c[nH]nc2C(C)(C)C)ncn1` (stereo not given) here?
Its Percent Effect is -4.17%.

For `COCC1c2c(cnn2CC2CC2)CCN1Cc1nccs1` (stereo not given), which Percent Effect is on record?
The Percent Effect was -26%.

How did the Percent Effect turn out when `CCc1nnc2n1CCN(C(=O)c1csc(-c3cnn(C)c3)n1)C2` was run?
Its Percent Effect is 8.39%.

Which Percent Effect does the source give for `Cn1ncc2c1CCCC2NCc1cc(Br)cs1` (stereo not given) here?
The Percent Effect was 2.74%.

Which Percent Effect does the source give for `CCC(C)c1noc(C2CCN(C(=O)c3cccs3)CC2)n1` (stereo not given) here?
Its Percent Effect is -2.76%.

Which Percent Effect does the source give for `CCn1cnnc1CNC(=O)NC(C)C(C)C` (stereo not given) here?
The Percent Effect was 0%.

Which Percent Effect does the source give for `O=C(CC1CCCC1)N1CCCC(c2n[nH]c3nccnc23)C1` (stereo not given) here?
Its Percent Effect is 7.66%.

`Fc1ccc2[nH]c(C3CCCN3CCc3ccccn3)nc2c1` (stereo not given) was tested. Which Percent Effect did it give?
The Percent Effect was -1.2%.

Each compound was assayed against T2, Proteasome subunit beta (Trypanosoma cruzi) (UniProt O96673) (assay: Trypanosoma cruzi proteasome chymotrypsin-like activity (TcProtChymo) assay.). Conditions: 9.37 µM.
T2 sequence (whole entry): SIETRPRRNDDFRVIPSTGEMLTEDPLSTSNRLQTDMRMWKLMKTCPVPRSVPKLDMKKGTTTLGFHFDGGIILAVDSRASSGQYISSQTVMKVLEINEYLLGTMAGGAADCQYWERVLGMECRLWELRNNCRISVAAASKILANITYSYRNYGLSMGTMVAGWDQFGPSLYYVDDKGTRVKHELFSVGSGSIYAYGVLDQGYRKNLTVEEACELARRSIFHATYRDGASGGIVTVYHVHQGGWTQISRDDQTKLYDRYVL
Format: functional
Set-up: scale not given: in the data most compounds retested in dose-response had high values

`CC(C)COC(C)C(=O)NCc1ccc(OC(C)C)nc1` (stereo not given) was tested. Which Percent Effect did it give?
Its Percent Effect is 11.1%.

Which Percent Effect does the source give for `CCc1n[nH]c(C2CN(CCc3cccs3)CCO2)n1` (stereo not given) here?
The Percent Effect was 8.06%.

Which Percent Effect does the source give for `CC(=O)N1CCCC(c2ccc(Nc3nc(C)cc(C)n3)cn2)C1` (stereo not given) here?
The Percent Effect was -2.2%.

For `CN(CC1(O)CCCN(CCC2CCCCC2)C1=O)C1CCOCC1` (stereo not given), which Percent Effect is on record?
Its Percent Effect is 6.8%.

For `Cc1noc(C2CCC3(CCN(C(=O)c4c(C)noc4C)CC3)O2)n1` (stereo not given), which Percent Effect is on record?
The Percent Effect was 0.0858%.

How did the Percent Effect turn out when `COc1ncccc1NC(=O)N1CCC(CNC(C)=O)CC1` was run?
The Percent Effect was 7.5%.

`CN1CCN(CCCNC(=O)c2cc(Cl)c3c(c2)OCO3)CC1` was tested. Which Percent Effect did it give?
The Percent Effect was 27%.

With `O=C(NS(=O)(=O)c1ccc2c(c1)OCCO2)c1ccc(Br)cc1F` as the compound, how does the Percent Effect read?
The Percent Effect was 12%.

Which Percent Effect does the source give for `CCN1CCC(CNC(=O)C2(c3cccc(C)c3)CC2)C1` (stereo not given) here?
The Percent Effect was 10.1%.

Which Percent Effect does the source give for `CC(C)N(C)Cc1cnc2n1CCN(CCc1ccccc1)C2` here?
Its Percent Effect is 9.04%.

Which Percent Effect does the source give for `CNc1nc2c(c(C(=O)N3CCCC3)n1)CN(Cc1nccn1C)CC2` here?
The Percent Effect was 19.4%.

For `Cc1ccc(-n2nnc(CC(=O)N3CCSCC3)c2C)cc1`, which Percent Effect is on record?
Its Percent Effect is 11.2%.

Which Percent Effect does the source give for `Cc1nc(CN2CCCC(N(C)Cc3nnsc3Cl)C2)no1` (stereo not given) here?
Its Percent Effect is 2.99%.

How did the Percent Effect turn out when `Cc1nc(-c2ccccc2)sc1C(=O)NCCNc1ncccn1` was run?
The Percent Effect was 3.98%.

For `Cc1cc(=O)n(CC(=O)NCCC(C)C)c(-c2cccc(Cl)c2)n1`, which Percent Effect is on record?
The Percent Effect was 6.49%.

For `CCn1ccnc1CN(C)C1CCCN(CCc2ccccc2)C1` (stereo not given), which Percent Effect is on record?
Its Percent Effect is 0.832%.

`CCN1CCN(c2ncc(-c3cc(C)no3)c(-c3ccoc3C)n2)CC1` was tested. Which Percent Effect did it give?
Its Percent Effect is 6.4%.

`COc1ccccc1CC(=O)N1CCC(NCc2c[nH]nc2C)CC1` was tested. Which Percent Effect did it give?
Its Percent Effect is 3.95%.

`CN(Cc1cccc(F)c1)C1CCN(CCc2ccccn2)CC1` was tested. Which Percent Effect did it give?
The Percent Effect was 9.34%.

`CC(C)c1nc2n(n1)CC(NCc1nc(-c3cccnc3)no1)CC2` (stereo not given) was tested. Which Percent Effect did it give?
Its Percent Effect is 11.1%.

`CCc1noc(C(C)N2CCN(Cc3nc(C)c(C)o3)CC2)n1` (stereo not given) was tested. Which Percent Effect did it give?
The Percent Effect was 0.668%.

`CCn1cnnc1C1CCN(C(=O)c2cnc3ccccc3n2)CC1` was tested. Which Percent Effect did it give?
Its Percent Effect is 13.7%.

How did the Percent Effect turn out when `CN(CC(=O)NCc1ccccn1)CC1CCCN1c1cccnn1` (stereo not given) was run?
Its Percent Effect is 27.8%.

`CC(C)(NCC(=O)NCCC#N)c1ccc2c(c1)OCCO2` was tested. Which Percent Effect did it give?
Its Percent Effect is 17.3%.

With `Cc1ccc(NC2CCN(C(=O)c3cccc(F)c3F)CC2)nn1` as the compound, how does the Percent Effect read?
The Percent Effect was 1.54%.

How did the Percent Effect turn out when `Clc1ccccc1C1(c2ccnc(-c3ncccn3)n2)CCNCC1` was run?
The Percent Effect was 7.49%.

`O=C1CC(c2ccncc2)c2c(c(C(=O)O)cn2-c2ccc(F)cc2)N1` (stereo not given) was tested. Which Percent Effect did it give?
Its Percent Effect is 13.7%.

For `O=C(NCCC(=O)N1CCCc2ccccc21)c1c(O)cc(F)cc1F`, which Percent Effect is on record?
The Percent Effect was 11.1%.

Which Percent Effect does the source give for `CNC(=O)N1C[C@H]2CC[C@@]3(N=C(c4ccccc4)NC3=O)[C@H]2C1` here?
The Percent Effect was 9.48%.

Which Percent Effect does the source give for `Cc1cc(CN(C)C2CCCN(Cc3noc(C4CC4)n3)C2)no1` (stereo not given) here?
Its Percent Effect is 12.4%.

Which Percent Effect does the source give for `C=C1c2ccccc2C(=O)N1CCC(=O)N1CCNC(=O)C1` here?
Its Percent Effect is 29.6%.

With `CCOC(=O)CCNC(=O)N1CCN(c2nc3ccccc3n2C)CC1` as the compound, how does the Percent Effect read?
The Percent Effect was 12.2%.

For `CNc1cc(N2CCCC2CNCc2c[nH]nc2C(C)(C)C)ncn1` (stereo not given), which Percent Effect is on record?
Its Percent Effect is 6%.

How did the Percent Effect turn out when `COCC1c2c(cnn2CC2CC2)CCN1Cc1nccs1` (stereo not given) was run?
The Percent Effect was 12.1%.

With `CCc1nnc2n1CCN(C(=O)c1csc(-c3cnn(C)c3)n1)C2` as the compound, how does the Percent Effect read?
Its Percent Effect is 15.1%.

For `Cn1ncc2c1CCCC2NCc1cc(Br)cs1` (stereo not given), which Percent Effect is on record?
Its Percent Effect is 21.4%.

`CCC(C)c1noc(C2CCN(C(=O)c3cccs3)CC2)n1` (stereo not given) was tested. Which Percent Effect did it give?
Its Percent Effect is 13.8%.

How did the Percent Effect turn out when `CCn1cnnc1CNC(=O)NC(C)C(C)C` (stereo not given) was run?
Its Percent Effect is 12.5%.

`O=C(CC1CCCC1)N1CCCC(c2n[nH]c3nccnc23)C1` (stereo not given) was tested. Which Percent Effect did it give?
The Percent Effect was 11.2%.

How did the Percent Effect turn out when `Fc1ccc2[nH]c(C3CCCN3CCc3ccccn3)nc2c1` (stereo not given) was run?
Its Percent Effect is 18.6%.
